Assay outcomes: PubChem, several laboratories
EP2 modulator – EP2 receptor modulators, cAMP readout, primary screen, cell-based, HTRF cAMP, PGE2 stimulation; Prostaglandin E2 receptor EP2 subtype (Homo sapiens), P43116; EP2-expressing cells, cAMP HTRF FRET, PGE2 co-stimulation; induction, % at 25 µM; 0.83% of 260,000 active;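 active means compounds whose cAMP rise, as percent of the full-agonist control response, exceeds 60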;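 further: rat C6 glioma line stably carrying human EP2 under a CMV promoter; the protocol text gives 20 µM as final concentration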
Target sequence (P43116 whole entry, looked up): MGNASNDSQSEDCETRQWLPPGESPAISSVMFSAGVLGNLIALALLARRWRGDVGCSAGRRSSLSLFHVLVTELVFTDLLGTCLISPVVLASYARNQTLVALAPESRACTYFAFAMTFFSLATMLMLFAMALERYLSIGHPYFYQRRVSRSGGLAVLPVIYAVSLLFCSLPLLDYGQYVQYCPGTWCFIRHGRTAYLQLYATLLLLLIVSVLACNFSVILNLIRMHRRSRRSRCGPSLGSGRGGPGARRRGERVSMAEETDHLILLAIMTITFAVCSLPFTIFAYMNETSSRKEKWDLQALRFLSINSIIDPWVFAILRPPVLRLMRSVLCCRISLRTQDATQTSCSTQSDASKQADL
EP2 antag – human EP2 receptor antagonists, primary screen, TR-FRET cAMP, C6 glioma cells; Prostaglandin E2 receptor EP2 subtype (Homo sapiens), P43116; C6 glioma cells expressing human EP2; cells stimulated with saturating PGE2; inhibition, % at 25 µM; 0.52% of 260,000 active;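 active means percent inhibition above 40 after rounding to a whole number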;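 further: rat C6 glioma host cells with rolipram phosphodiesterase inhibitor present; the protocol text gives 20 µM as final concentration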
Pf gametocyte – late stage P. falciparum gametocyte viability inhibitors, primary screen, ATP luminescence, HTS; P. falciparum stage V gametocytes, 24 h; inhibition, % at 10.9 µM; 0.065% of 150,000 active;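 active means inhibition above the mean plus 3 SD of compounds within the control limits, set per campaign, cut at about 38% in these data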
Furin inhibitor – human furin inhibitors, primary screen, biochemical, fluorescence intensity; inhibition, % at 20 µM or 30 µM; 0.061% of 220,000 active; P09958; purified furin, fluorogenic substrate cleavage; in the data active means inhibition above about 25%
HSV replic up – enhancers of HSV replication in host cells, fold increase, host cell viability; maximum fold increase; 0.005% of 220,000 active; HSV replication augmentation in cells; in the data active means maximum fold increase above about 1.5; tested in PC3 cells
Large screens that a line does not name were inactive; ! = repeats disagree. A selection: hits, their analogues and other compounds. The true share with any hit is near 1.4%.

CCOc1cc(/C=N/NC(N)=O)cc(Br)c1OCc1ccccc1F	EP2 modulator 62.1
O=c1[nH]c2ccccc2c2oc(CCl)nc12	none
Nc1ccn([C@H]2O[C@H](COC(=O)C34CC5CC(CC(C5)C3)C4)[C@@H](O)[C@@H]2O)c(=O)n1	EP2 antag 51 (no result: Pf gametocyte, Furin inhibitor, HSV replic up)
CCOC(=O)n1c(=O)n(Cc2cccc(C)c2)c2ccccc21	EP2 modulator 64 (no result: Pf gametocyte)
CC(=O)Nc1ccc2c(c1)C(=Nc1ccc(C(=O)O)cc1)c1ccccc1-2	EP2 antag 59 (no result: Pf gametocyte, Furin inhibitor, HSV replic up)
CC(C)(C)N(Cc1ccccc1)C(=O)c1ccc(Cl)cc1[N+](=O)[O-]	EP2 modulator 63
CCOC(=O)c1cc2c(ccn2C)n1Cc1ccccc1Cl	EP2 modulator 63.3
CCN(CC)S(=O)(=O)c1ccc(Cl)c(NC(=O)COC(=O)c2cccn2C)c1	Pf gametocyte 42
OC1C[C@H]2CC[C@@H](C1)N2CCCN1c2ccccc2Sc2ccc(Cl)cc21 (some centres undefined)	EP2 antag 47 (no result: Pf gametocyte, Furin inhibitor, HSV replic up)
Cc1cc(-c2nc(-c3ccc(C(C)(C)C)cc3)no2)no1	none
O=C1/C(=C/c2ccncc2)SC(=S)N1Cc1ccccc1	EP2 antag 44
COCCNC(=O)CSc1cc(-c2ccccc2)c2ccc(OC)cc2n1	EP2 modulator 63
O=C(COc1ccccc1)Nc1ccc(S(=O)(=O)N2CCOCC2)cc1	EP2 antag 52.2 (no result: Pf gametocyte)
Nc1nc2c(Cl)c(Cl)ccc2s1	EP2 antag 61 (no result: Pf gametocyte, Furin inhibitor, HSV replic up)
O=C(CNCC1CCCO1)Nc1ccccc1N1CCCCCC1 (centres undefined)	EP2 modulator 62 (no result: Pf gametocyte)
CC(C)n1nnnc1SCC(=O)NCCc1ccccc1	none (no result: Pf gametocyte)
CCOC(=O)c1nn(-c2ccc(F)cc2)c2nc(-c3ccccc3)c(C#N)c(=O)n12	EP2 modulator 65 (no result: Pf gametocyte)
COC(=O)c1cc2ccsc2n1CC(=O)N(C)c1ccccc1	none (no result: Pf gametocyte)
CC(=O)Nc1sc2c(c1C(c1ccccn1)N1CCCC1)CCCC2 (centres undefined)	none
O=C(CSc1nc2ccccc2s1)c1sc2sc3ccccc3[n+]2c1O	EP2 antag 66 (no result: Pf gametocyte, Furin inhibitor, HSV replic up)
Cc1cc(C)c2c(=O)n(CC(=O)NC3CCCC3)sc2n1	EP2 antag 117.6
CCNc1nc(N)nc(-c2cc(Cl)ccc2O)n1	none (no result: Pf gametocyte)
COc1ccc(S(=O)(=O)Nc2ccc3c(c2)C(=O)N([C@H](C)CO)C[C@H](C)[C@@H](CN(C)C(=O)Nc2ccc(C(F)(F)F)cc2)O3)cc1	none (no result: EP2 modulator, EP2 antag, Furin inhibitor, HSV replic up)
CCSc1nc2ccccc2n1S(=O)(=O)c1ccccc1	none (no result: Pf gametocyte)
CCN1CCN(c2ncnc3sc4c(c23)CCC4)CC1	none (no result: Pf gametocyte, Furin inhibitor, HSV replic up)
COc1cccc(-c2cc(C(F)(F)F)nc(NCc3ccco3)n2)c1	none (no result: Pf gametocyte)
NNc1nc2c(Cl)c(Cl)ccc2s1	none
O=c1oc2cc(O)c(Cl)cc2c2ccccc12	EP2 modulator 61
O=C(Nc1ccc2nn(-c3ccccc3)nc2c1)c1ccco1	EP2 antag 41!
O=C(N/N=C/C=C/c1ccccc1)c1cccs1	none
O=C(NCC1CCCO1)C(c1ccncc1)N(Cc1cccs1)C(=O)Cn1nnc(-c2ccc(F)cc2)n1 (centres undefined)	none
CN=C1SC(CC(=O)Nc2ccccc2F)C(=O)N1/N=C/c1ccc(O)c(OC)c1 (centres undefined)	none
N#Cc1ccccc1N=C1CCCN1Cc1ccccc1	none
COc1cccc(CC(=O)NNC(=O)c2c(-c3ccccc3)noc2C)c1	none
CCOc1ccc(NC(=O)c2cccc3c2C(=O)N(CCOC)C3)cc1	none (no result: Pf gametocyte)
C[N+]1(CCCC[N+]2(C)CCCCCCC2)CCCCCCC1	EP2 antag 46 (no result: Pf gametocyte, Furin inhibitor, HSV replic up)
Cc1ccc2ccccc2c1CSc1nc(N)nc2c1ncn2CC(C)C	EP2 antag 57 (no result: Pf gametocyte, Furin inhibitor, HSV replic up)
COc1ccc(OC)c(CCNC(=O)Cn2sc3nc(C)cc(C)c3c2=O)c1	EP2 antag 111.7 (no result: Pf gametocyte)
Cc1cc2c(SCc3ccccc3Cl)nc(N)nc2nc1C	none (no result: Pf gametocyte, Furin inhibitor, HSV replic up)
CSc1nc2ccccc2n1Cc1c(Cl)cccc1Cl	EP2 modulator 65 (no result: Pf gametocyte)
C=C(C)Cn1c(SCC)nc2ccccc2c1=O	none (no result: Pf gametocyte)
CC1(c2ccccc2)CC(C)(C)N2C(=O)Cc3cccc1c32 (centres undefined)	EP2 modulator 62 (no result: Pf gametocyte)
CN(C)CCCN1C(=O)c2cccc3c([N+](=O)[O-])ccc(c23)C1=O	EP2 antag 80 (no result: HSV replic up)
COc1ccc(CNC(=S)Nc2ccc(S(N)(=O)=O)cc2)cc1	none
CCCCC(=O)O[C@H]1CCC2C3CCc4cc(O)ccc4C3CC[C@@]21C (some centres undefined)	none (no result: Pf gametocyte, Furin inhibitor, HSV replic up)
Cc1cccc(N2CC(C(=O)OCC(=O)c3ccc(OC(=O)c4cccs4)cc3)CC2=O)c1C (centres undefined)	EP2 antag 120
CNC(=O)c1ccsc1NC(=O)c1ccc2c(c1)CCCC2	none (no result: Pf gametocyte, HSV replic up)
O=C(O)c1cccc(CSc2nc(-c3ccc(Cl)cc3)cc(C(F)(F)F)n2)c1	EP2 modulator 63.5
COc1cc(-c2nn3c(C4CCCCC4)nnc3s2)cc(OC)c1OC	none (no result: Pf gametocyte)
CN(CCC#N)C(=O)COC(=O)c1ccccc1C(=O)c1ccc(Cl)c([N+](=O)[O-])c1	none
Cc1ccc(C)c(CN2C(=O)C3(OCCCO3)c3ccccc32)c1	EP2 modulator 62.5 (no result: Pf gametocyte)
O=C(CN1CCC(n2cnc3cccnc32)CC1)NC1CC1	none (no result: Pf gametocyte, Furin inhibitor, HSV replic up)
O=C(NC1CC1)c1cc2c(s1)-c1ccccc1OC2	none (no result: Pf gametocyte)
C[C@@]12CC[C@H]3c4ccc(O)cc4CC[C@@H]3[C@H]1CC[C@H]2OC(=O)CCc1ccccc1	EP2 antag 42 (no result: Pf gametocyte, Furin inhibitor, HSV replic up)
CC[C@@]1(O)C(=O)OCc2c1cc1n(c2=O)Cc2cc3c(N)cccc3nc2-1	none (no result: Pf gametocyte)
COc1ccc(CCNc2ccc([N+](=O)[O-])cn2)cc1	none (no result: EP2 modulator, EP2 antag, Furin inhibitor, HSV replic up)
O=C(COc1ccc2nsnc2c1)NCc1nc(-c2ccccc2)no1	EP2 antag 50 (no result: Pf gametocyte, Furin inhibitor, HSV replic up)
COc1ccc(Br)cc1C(=O)Nc1ccc(NC(=O)c2ccco2)cc1	none (no result: Pf gametocyte)
COc1cc(/C=C2\SC(=S)N(NS(=O)(=O)c3ccc(C)cc3)C2=O)ccc1O	EP2 antag 41, HSV replic up inconclusive
CN(C)S(=O)(=O)c1ccc(-c2csc(N/N=C/c3ccco3)n2)cc1	EP2 antag 47
CC(C)COC(=O)CNc1n[nH]c(=S)[nH]c1=O	EP2 antag 133.3 (no result: HSV replic up)
COc1ccc(-n2c(COc3ccc(C)cc3)nnc2SCc2ccc(C#N)cc2)cc1	none (no result: Pf gametocyte)
COc1cccc(N2CCN(c3ncnc4c3[nH]c3ccc(F)cc34)CC2C)c1 (centres undefined)	EP2 antag 99 (no result: Pf gametocyte)
Cc1nc(-c2ccccc2)nc2[nH]c(C(C)C)cc(=O)c12	none (no result: Pf gametocyte)
Cc1cccc(NC(=S)N/N=C/c2cccn2Cc2ccc(F)cc2)c1	none
CCOC(=O)C1=C(C)N(c2ccc(OC)cc2)C(=O)/C1=C\c1ccc(O)c(OCC)c1	EP2 antag 41.4
CCSc1ccccc1C(=O)Nc1nncs1	Furin inhibitor 26.7 (no result: Pf gametocyte)
CCN(CC)c1ccc(C=C(c2nnnn2-c2ccccc2)c2nnnn2-c2ccccc2)cc1	HSV replic up 3.09 (no result: Pf gametocyte)
Cc1cc2nc3ccc(=[N+](C)C)cc-3sc2cc1N	EP2 antag active (no result: Pf gametocyte)
N#Cc1c(-c2ccco2)nc(SCC(=O)Nc2ccc(S(N)(=O)=O)cc2)[nH]c1=O	none (no result: Pf gametocyte, HSV replic up)
CCCCc1c(C)[nH]c(=S)[nH]c1=O	none (no result: Pf gametocyte)
Cc1ccc(C(=O)O)cc1NC(=S)NC(=O)c1ccc(-c2ccc(Cl)cc2)o1	EP2 modulator 89
CC(C)Cn1cnc2c(SCc3ccc(Cl)cc3Cl)nc(N)nc21	EP2 antag 52 (no result: Pf gametocyte, Furin inhibitor, HSV replic up)
